Structures can show the parent of a compound that is named as a salt.
Tested on: Neuro-2a
Test: neurite formation score, plate-normalized to DMSO control mean 5.04 (score (0-8 scale)); higher = more or longer neurites
Conditions: 0.1 µM
Description: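 Neuro-2a mouse neuroblastoma cells in PLL-coated 96-well plates were pre-treated for 1 h in DMEM(+) with each kinase inhibitor at 0.1 µM, then switched to serum-free DMEM(-) with inhibitor to induce neurite outgrowth and fixed about 2-3 h later. Three blinded observers scored neurite formation from 0 (no neurites) to 8 (long neurites on almost all cells).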

Row | SMILES | neurite formation score
1 | CCCCCCCCCCCCCCCCCC(=O)OC[C@H](CO)OC(=O)CCCCCCCCCCCCCCCCC [1,2-Distearoyl-sn-glycerol] | 5.42
2 | CC(C)(CCCCCC(O)CCCCCC(C)(C)C(=O)O)C(=O)O | 0.0903
3 | O=c1cc(CN2CCOCC2)occ1OCCCCCSc1ccnc2cc(C(F)(F)F)ccc12 | 5.75
4 | CN(C)C(=O)c1cc2cnc(Nc3ccc(N4CCNCC4)cn3)nc2n1C1CCCC1 | 4.58
5 | NC(=O)Nc1sc(-c2ccc(F)cc2)cc1C(N)=O | 4.58
6 | CCc1cc(Nc2nccc(-c3c(-c4ccc(OC)c(C(=O)Nc5c(F)cccc5F)c4)nc4ccccn34)n2)c(OC)cc1N1CCC(N2CCN(S(C)(=O)=O)CC2)CC1 | 4.71
7 | O=C(NCc1cccc(O)c1)Nc1nc(-c2ccncc2)cs1 | 5.25
8 | CCn1c(=O)c(-c2ccc(-c3cncs3)cc2Cl)cc2cnc(Nc3ccc(N4CCN(C)CC4)cc3)nc21 | 4.25
9 | CCn1cc(-c2ccnc3[nH]c(-c4cccc(CN(C)C)c4)cc23)c(-c2ccc(NC(=O)N(C)C)cc2)n1 | 5.25
10 | CCc1cncnc1N1CCN(Cc2nc3ccc(C(F)(F)F)cc3[nH]2)CC1 | 4.42
11 | O=C(c1ccc(Nc2nccc(-c3cc4ccccc4s3)n2)cc1)N1CCC(N2CCCC2)CC1 [IKK-16 (IKK Inhibitor VII)] | 3.75
12 | O=C(Nc1c[nH]nc1-c1nc2ccc(CN3CCOCC3)cc2[nH]1)NC1CC1 | 5.92
13 | Cn1c(=O)c(F)c(Nc2ccc(I)cc2F)c2c(=O)n(C[C@@H](O)CO)cnc21 | 4.42
14 | O=C(O)c1ccc(Nc2ncc3c(n2)-c2ccc(Cl)cc2C(c2c(F)cccc2F)=NC3)cc1 | 2.76
15 | CNC(=O)c1cc(Oc2ccc(NC(=O)Nc3ccc(Cl)c(C(F)(F)F)c3)c(F)c2)ccn1 [Regorafenib hydrochloride] | 4.92
16 | C=CC(=O)Nc1cccc(Nc2nc(Nc3ccc(NC4CN(CCF)C4)cc3OC)ncc2C(F)(F)F)c1 | 4.08
17 | COCCOc1ccc2c(c1)ncn2-c1ccc2cccc(N3CCC(N)CC3)c2n1 | 5.08
18 | Cc1cc(Nc2cc(N3CCN(C)CC3)nc(/C=C/c3ccccc3)n2)n[nH]1 | 3.92
19 | OCCn1cc(-c2cnc3nnn(Cc4ccc5ncccc5c4)c3n2)cn1 | 3.25
20 | NC(=O)c1ncn([C@@H]2O[C@H](CO)[C@@H](O)[C@H]2O)c1N | 5.54

Row | SMILES | neurite formation score
21 | Nc1nccc(-c2c(-c3ccc(F)cc3)ncn2C2CCCCC2)n1 | 5.58
22 | O=C(NOC[C@H](O)CO)c1ccc(F)c(F)c1Nc1ccc(I)cc1F | 4.71
23 | CNC(=O)c1cc(Oc2ccc(NC(=O)Nc3ccc(Cl)c(C(F)(F)F)c3)cc2)ccn1 [Sorafenib] | 4.71
24 | CCCCCCCCCCCCCCCc1cccc(O)c1C(=O)O [Anacardic acid] | 4.92
25 | Cc1nc(Nc2n[nH]c3c2CN(C(=O)N[C@H](CN(C)C)c2ccccc2)C3(C)C)c2sccc2n1 | 4.92
26 | N#CCNC(=O)c1ccc(-c2ccnc(Nc3ccc(N4CCOCC4)cc3)n2)cc1 | 4.92
27 | Nc1cc(C(F)(F)F)c(-c2cc(N3CCOCC3)nc(N3CCOCC3)n2)cn1 | 2.71
28 | O=C1NC(=O)[C@@H](c2cn3c4c(cccc24)CCC3)[C@@H]1c1c[nH]c2ccccc12 [Tivantinib (ARQ 197)] | 0.876
29 | COc1cc(N2CCC(N(C)C)CC2)ccc1Nc1ncc(Cl)c(Nc2ccccc2P(C)(C)=O)n1 | 4.38
30 | Cc1[nH]c(/C=C2\C(=O)Nc3ccccc32)c(C)c1CCC(=O)O [TSU-68 (SU6668,Orantinib)] | 4.54
31 | CC(=O)Nc1cccc(-n2c(=O)n(C3CC3)c(=O)c3c(Nc4ccc(I)cc4F)n(C)c(=O)c(C)c32)c1 [Trametinib DMSO solvate] | 4.92
32 | Cc1cc(C(C)Nc2ccccc2)c2nc(N3CCOCC3)cc(=O)n2c1 (stereo not given) | 3.76
33 | CCn1c2ccccc2c2cc(Nc3ccnc(NCCCN4CCOCC4)n3)ccc21 | 3.42
34 | Cn1cc(-c2ccc3ncc(Cc4ccc5ncccc5c4)n3n2)cn1 | 4.92
35 | CC(C)(C)c1ccc(S(=O)(=O)/C=C/C#N)cc1 | 4.75
36 | O=C(Nc1ccc2[nH]nc(-c3ccncc3)c2c1)[C@@H]1CCN(CC(=O)N2CCN(c3ccc(-c4ncccn4)cc3)CC2)C1 | 5.09
37 | CS(=O)(=O)c1cccc(CNc2nc(Nc3ccc4c(c3)CCC(=O)N4)ncc2C(F)(F)F)c1 | 5.09
38 | COc1cc(N2CCOCC2)ccc1Nc1ncc(F)c(Nc2ccccc2NS(C)(=O)=O)n1 | 4.75
39 | CS(=O)(=O)N1CCC(NC(=O)c2[nH]ncc2NC(=O)c2c(Cl)cccc2Cl)CC1 | 5.09
40 | COc1ccc2c(OCc3nnc4ccc(-c5ccccc5)nn34)ccnc2c1 | 5.75

From the supplement of paper PMC8047044
